# Hits are enriched below; roughly 28% of the tested compounds scored in any of these assays.
# CYP2C9 inh: blocks human cytochrome P450 2C9; inhibition, % at 5 µM; actives 20% (n = 96,000); AID 777; P11712; CYP2C9 Supersomes, luciferin-H conversion, luminescence;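 active = blocking of liver enzyme CYP2C9 beyond about 50% at 5 µM, limit read from the data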
# CYP2C9 activ: activators of human CYP2C9; actives 1.4% (n = 96,000); activation factor at 5 µM; P11712; recombinant CYP2C9, luciferin-H conversion, luminescence; hits give high values; factor 1 = untreated enzyme, 0 = blocked;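 active = activation factor of 2 or more for CYP2C9 at a 5 µM dose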
# CYP2C19 inh: blocks human cytochrome P450 2C19. P33261. CYP2C19 Supersomes, luciferin-H EGE luminescence, 30 min. inhibition, % at 5 µM. actives 21% (n = 96,000). AID 778;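 active = CYP2C19 inhibition above a set limit at 5 µM in the primary screen, cut at about 50% in these data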
# CYP2C19 activ: activators of human cytochrome P450 2C19; recombinant CYP2C19, luciferin-H EGE luminescence; hits give high values; 0 = fully inhibited enzyme, 1 = untreated enzyme; activation factor at 5 µM; 96,000 tested, under 10 active;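 active = activation factor of at least 2 at 5 µM in the primary screen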
# Mac1 fbg inh: CD11b/CD18-fibrinogen binding inhibition; P05107+P11215; inhibition, % at 10 µM; actives 0.54% (n = 93,000); K562 CD11b/CD18 adhesion to fibrinogen, ATPlite luminescence; Mn2+ added to activate the integrin; AID 1497;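 active = primary inhibition of 50% or more at 10 µM, then 40% or more on retest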
# Target sequence (P05107 whole entry, looked up, other chains not shown): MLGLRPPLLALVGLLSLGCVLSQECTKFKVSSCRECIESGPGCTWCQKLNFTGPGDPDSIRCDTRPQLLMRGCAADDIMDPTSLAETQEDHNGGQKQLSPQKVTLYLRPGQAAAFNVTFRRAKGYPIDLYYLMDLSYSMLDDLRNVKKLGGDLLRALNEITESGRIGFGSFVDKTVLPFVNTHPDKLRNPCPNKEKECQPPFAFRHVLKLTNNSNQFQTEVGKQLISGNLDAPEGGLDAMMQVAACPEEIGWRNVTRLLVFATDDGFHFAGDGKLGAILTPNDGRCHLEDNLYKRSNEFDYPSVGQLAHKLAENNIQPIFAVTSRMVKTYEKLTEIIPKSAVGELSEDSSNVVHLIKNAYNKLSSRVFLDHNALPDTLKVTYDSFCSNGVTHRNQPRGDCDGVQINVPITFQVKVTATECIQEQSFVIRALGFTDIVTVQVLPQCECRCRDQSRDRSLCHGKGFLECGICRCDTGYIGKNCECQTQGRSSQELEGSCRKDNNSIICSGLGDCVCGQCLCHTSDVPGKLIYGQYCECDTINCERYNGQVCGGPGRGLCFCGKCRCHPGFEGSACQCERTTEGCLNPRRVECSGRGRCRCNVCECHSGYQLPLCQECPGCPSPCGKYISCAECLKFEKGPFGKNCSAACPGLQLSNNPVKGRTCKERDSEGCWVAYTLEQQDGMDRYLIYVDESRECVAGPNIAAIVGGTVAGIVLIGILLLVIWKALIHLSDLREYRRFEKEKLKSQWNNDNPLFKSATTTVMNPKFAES
# Mac1 fbg enh: increases human CD11b/CD18 adhesion to fibrinogen | P05107+P11215 | K562 CD11b/CD18 adhesion to fibrinogen, ATPlite luminescence | activation, % at 10 µM | actives 0.07% (n = 93,000);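 active = 10 µM primary screen giving 50% or more activity, confirmed by 40% or more on retest at that dose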
# A number is an active result; 0 = inactive; - = not tested or not shown.
SMILES,CYP2C9 inh,CYP2C9 activ,CYP2C19 inh,CYP2C19 activ,Mac1 fbg inh,Mac1 fbg enh
COc1ccc(N/C(C)=C2/C(=O)C(=O)N(CCO)C2c2ccc(Br)cc2)cc1 (centres undefined),52,0,60,0,0,0
O=C(O)C1C2C=CC(C2)C1C(=O)OC1CC2CCC1C2 (centres undefined),0,0,0,0,0,0
CCCS(=O)(=O)N1CCC(C(=O)NCC2CCCO2)CC1 (centres undefined),0,0,0,0,0,0
CCCOc1ccc(S(=O)(=O)NNC(=O)c2cc3ccccc3o2)cc1,-,-,-,-,0,0
CCOc1cc(-c2c(C)c(CC)nc(N)c2C#N)ccc1O,0,0,62.8,0,0,0
CCCNC(=O)c1c(N)n(-c2cc(OC)cc(OC)c2)c2nc3ccccc3nc12,70,0,0,0,0,0
COc1cccc(C2=NOC(C(=O)Nc3cccc(C(C)=O)c3)C2)c1OC (centres undefined),0,0,58,0,0,0
O=C(CN(Cc1ccco1)C(=O)CNS(=O)(=O)c1ccccc1)NCc1ccccc1,0,0,60.8,0,0,0
CCC(C(=O)Nc1cc(C)on1)c1ccccc1 (centres undefined),54,0,65,0,0,0
Cc1sccc1C1C(C#N)=C(N)SC(N)=C1C#N,0,0,0,0,0,0
COc1ccc(S(=O)(=O)Nc2cc(OC)c(NC(=O)c3ccco3)cc2OC)cc1,94.3,0,57.2,0,0,0
COc1ccccc1/C=C/C=N/NC(=O)CCn1nnc2ccccc21,-,-,-,-,0,0
CC(=O)OC(C(=O)NC1CCCCC1)c1cccc(C)c1 (centres undefined),0,0,0,0,0,0
Cc1ccc(-c2ccc(=O)n(CCC(=O)NCCN3CCCCC3C)n2)cc1 (centres undefined),0,0,0,0,0,0
CCCCC(=O)Nc1nc(C)c(-c2csc(Nc3cc(OC)ccc3OC)n2)s1,79.0,0,0,0,0,0
Cc1ccccc1S(=O)(=O)Cc1ccc(C(=O)NCCCOC(C)C)o1,0,0,0,0,0,0
Cc1ccccc1OCCOc1cccc(/C=N/NC(=O)Cc2nnc(N)s2)c1,0,0,0,0,0,0
CC(C)(C)C1CCc2[nH]nc(C(=O)O)c2C1 (centres undefined),0,0,0,0,0,0
COc1ccc(CCNC(=O)c2c(O)c3c([nH]c2=O)CCCC3)cc1,0,0,0,0,0,0
O=C(CSCc1ccc(F)cc1)N1CCN(c2ccc(F)cc2)CC1,0,0,0,0,0,0
COCCn1nnnc1CN1C2CCCC1CC(NC(C)=O)C2 (centres undefined),0,0,0,0,0,0
CC1CN(Cc2cc(=O)[nH]c(C3CC3)n2)CC(C)O1 (centres undefined),0,0,0,0,0,0
O=C(OCCCCN1C(=O)c2ccccc2C1=O)c1ccc(Br)o1,55.1,0,0,0,0,0
O=C(CCCn1c(=O)oc2ccccc21)N1CCc2ccccc2C1,0,0,75,0,0,0
COc1ccc(NC(=O)CC(C)C)c(OC)c1,0,0,0,0,0,0
SMILES,CYP2C9 inh,CYP2C9 activ,CYP2C19 inh,CYP2C19 activ,Mac1 fbg inh,Mac1 fbg enh
CCSc1ccccc1C(=O)Nc1cccc(OC)c1,0,0,0,0,0,0
CCCC/C(C)=N/NC(=O)C(=O)NCCc1ccccc1,0,0,0,0,0,0
COc1cc2c(cc1NC(=O)C(C)NCc1ccccc1)oc1ccccc12 (centres undefined),-,-,-,-,0,0
COc1ccc(S(=O)(=O)NCCCN2CCOCC2)c2ccccc12,0,0,97.0,0,0,0
COc1ccc2[nH]c3c(N4CCC(O)(c5cccc(C(F)(F)F)c5)CC4)ncnc3c2c1,67,0,0,0,0,0
COc1ccc(CCc2nc(-c3ccc(-n4cccc4)cc3)no2)cc1,0,0,0,0,62,0
CC(=O)c1sc2nc(=O)c(C)nn2c1C,0,0,0,0,0,0
CCc1nc(N)c(C#N)c(-c2ccc(F)cc2)c1C,0,0,0,0,0,0
Cc1ccccc1Cn1c(Cc2ccccc2)nc2ccccc21,0,0,0,0,-,-
CCCCC(=O)NC(Nc1nc(C2CC2)cs1)(C(=O)OCC)C(F)(F)F (centres undefined),0,0,63,0,-,-
CC1CCCC(N2C(=O)NC(NC(=O)c3ccco3)(C(F)(F)F)C2=O)C1C (centres undefined),0,0,63,0,0,0
